MEKK3 PB1 HTS: MEKK3-MEK5 PB1 interaction, increase or decrease; binding response (% of control), % at 10 µM; bead-based flow cytometry, Alexa488-MEK5 binding to MEKK3; actives lie on both sides; 0 = blocked by unlabeled MEK5, 100 = vehicle; Q99759; 1.4% of 290,000 active;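 active = binding response more than 3 SD above or below the average of its plate-row segment, actives on both sides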;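 also: Alexa488 bead fluorescence after subtracting the streptavidin-only scavenger bead signal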
MEKK2mut PB1 HTS: signal of MEK5 binding to mutant human MEKK2 PB1 domain; percent response, % at 10 µM; bead flow cytometry, Alexa488-MEK5 binding to MEKK2 mutant; 0.35% of 290,000 active; AID 1530; in the data active = percent response above about 24%, passing the limit was not always enough
ANO1 block: mouse TMEM16A channel inhibition, primary screen; Q8BHY3; HEK293 TMEM16A/YFP iodide influx fluorescence, ionomycin; normalized B-score (activity score, 25-100; higher = stronger inhibition) at 10 µM; 1.2% of 310,000 active; AID 588511;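 active = ratio plate-corrected score three or more library SD toward inhibition, starting fluorescence score within five deviations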;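 also: score derived from kinetic fluorescence span divided by baseline fluorescence per well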
MEKK2wt PB1 HTS: raises or lowers MEK5 binding to wildtype human MEKK2 PB1 domain; Q9Y2U5; bead flow cytometry, Alexa488-MEK5 binding to MEKK2 WT; actives lie on both sides; binding response (% of control), % at 10 µM; 1.1% of 290,000 active; AID 1531; in the data active = binding response below about 67% or above about 130%
ANO1 activ: mouse TMEM16A channel activation, primary screen | 0.3% of 340,000 active | B-score at 10 µM | HEK293 TMEM16A/YFP-H148Q/I152L, iodide quench fluorescence; hits give low values | Q8BHY3 | AID 623877;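 active = fluorescence-ratio B-score plate-corrected deviation score at least 3 library SD below zero, with starting fluorescence score within 5 deviations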;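 also: channel opened by trigger with iodide after compound preincubation; score built on the fluorescence ratio of max minus min over baseline; more negative score means more quench and so TMEM16A activation or potentiation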
NTR1 ag: agonists of human neurotensin receptor NTR1; activation, % at 20 µM; AID 493036; NTR1-U2OS beta-arrestin-GFP spot imaging, agonist mode; 0.17% of 330,000 active;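 active = activation at or above 40% of the spot to cytoplasm intensity ratio, with at least 20 cells analyzed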;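 also: 0% = DMSO without peptide and 100% = 100 nM NTR1 peptide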
Target sequence (P30989 whole entry, looked up): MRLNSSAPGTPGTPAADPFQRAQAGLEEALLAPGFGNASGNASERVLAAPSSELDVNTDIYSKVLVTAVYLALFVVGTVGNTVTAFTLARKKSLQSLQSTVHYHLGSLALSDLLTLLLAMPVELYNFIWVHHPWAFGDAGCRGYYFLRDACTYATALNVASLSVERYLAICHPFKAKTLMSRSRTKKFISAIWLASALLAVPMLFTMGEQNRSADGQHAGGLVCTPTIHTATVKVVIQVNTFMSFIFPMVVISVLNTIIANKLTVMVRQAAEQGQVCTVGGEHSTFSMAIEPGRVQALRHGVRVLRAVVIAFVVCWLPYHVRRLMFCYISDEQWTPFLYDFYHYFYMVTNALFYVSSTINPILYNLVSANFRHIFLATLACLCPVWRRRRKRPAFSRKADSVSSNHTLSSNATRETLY
An asterisk follows results filed as active; i = inactive; . = not tested or not shown; [ ] = another dose, or the depositor's remark. The list is not random: actives were taken first. Their share in the collection is about 3.4%.

SMILES | MEKK3 PB1 HTS | MEKK2mut PB1 HTS | ANO1 block | MEKK2wt PB1 HTS | ANO1 activ | NTR1 ag
Cc1cc(NC(=O)c2cc([N+](=O)[O-])cc([N+](=O)[O-])c2)n(-c2ccccc2)n1 | 103 | 8 | i | 30* | i | .
COc1ccc(-c2csc(NC(=O)c3ccccc3NS(=O)(=O)c3ccc(F)c(F)c3)n2)cc1 | 103 | -6 | 100* | 82 | i | 15
Cc1ccc(C(=O)COC(=O)c2cc(Cl)ccc2O)cc1[N+](=O)[O-] | 101 | 0 | i | 101 | i | 1
CCCCC(=O)NC(=S)Nc1nnn(CCC)n1 | 43*[inhibitor] | -18 | i | 53 | i | -1
CCOC(=O)C(Sc1n[nH]c(N)n1)c1ccccc1 (centres undefined) | 104 | 9 | 25* | 102 | i | 1
CC(=O)c1cccc(NS(=O)(=O)c2ccc(N/C=C/C(=O)c3ccc(F)cc3)cc2)c1 | 121 | 1 | i | 112 | i | 6
Cc1cc(N2CCCC2)c(C)cc1C=O | 95 | -6 | i | -46* | i | 4
COCCCNS(=O)(=O)c1ccc(C)cc1 | 95 | -11 | i | 85 | i | -2
Cc1ccc(C(=O)CCC(=O)N2CCN(c3ccccc3O)CC2)cc1 | . | . | i | . | i | 1
CC(=O)N1N=C(c2ccccc2)CC1c1ccc(F)cc1 (centres undefined) | 105 | 4 | i | 107 | i | 0
Cn1c(=O)oc2cc(S(=O)(=O)NCCC(=O)NC3CCCc4ccccc43)ccc21 (centres undefined) | 108 | 4 | i | 106 | i | 2
O=[N+]([O-])c1ccc(O)c(C=Nc2ccc3nc(-c4ccccc4)[nH]c3c2)c1 | 93 | -3 | i | 93 | i | 0
Cc1nnc(SCc2nnc(-c3ccccc3Br)o2)s1 | 104 | 6 | i | 104 | -7.9* | -2
c1ccc(-c2ncc(CSc3nncn3-c3ccccc3)s2)cc1 | 90 | -9 | i | 90 | i | 0
O=C1/C(=C/c2ccc(Br)cc2)Oc2cc(O)ccc21 | 102 | 3 | 100* | 101 | i | 15
CC(=O)Nc1cccc(N(C)S(C)(=O)=O)c1 | 97 | 2 | i | 95 | i | -1
O=C(Nc1ncc(S(=O)(=O)c2ccc([N+](=O)[O-])cc2)s1)c1ccc2ccccc2c1 | 102 | -2 | 100* | 99 | i | 4
CC(C)CCN1C(=O)c2ccc(C(=O)Nc3ccc(O)cc3C(=O)O)cc2C1=O | 106 | 2 | i | 108 | i | 0
CN(C)S(=O)(=O)c1ccc(N2CCCC2)c(C(=O)NC2(C)CCS(=O)(=O)C2)c1 (centres undefined) | . | . | i | . | i | 1
COc1ccc(S(=O)(=O)Nc2cccc3c2O[C@@H](CN(C)Cc2ccc(C(=O)O)cc2)[C@@H](C)CN([C@H](C)CO)C3=O)cc1 | . | . | . | . | i | -3
Cc1cc(C)cc(-n2cccc2/C=C2/C(=N)N3C(=NC2=O)SN=C3S(C)(=O)=O)c1 | 104 | 1 | 100* | 101 | i | -1
C/C(=N\N)c1c(-c2ccccc2)c2cc(C)ccc2[nH]c1=O | 102 | 3 | i | 105 | i | -1
CCOc1ccc(OCCC(=O)OCC(=O)Nc2ccc(C)c(S(=O)(=O)N3CCCCC3)c2)cc1 | . | . | 100* | . | i | 2
COC(=O)c1ccc(CSc2nc(-c3ccco3)cc(C(F)(F)F)n2)o1 | 101 | 0 | i | 98 | -5.1* | 2
O=C(COc1ccc(Cl)cc1Br)N1CCN(c2ccccc2)CC1 | 101 | 5 | i | 103 | i | 3
Cc1ccc(C)c(OCCC(=O)OCC(=O)NCCc2ccc(S(N)(=O)=O)cc2)c1 | . | . | i | . | -4.8* | 0
CCOC(=O)C(=NCC1CCCO1)NNc1cc(Cl)ccc1Cl (centres undefined) | 87 | -23 | i | 84 | i | 10

Source: PubChem BioAssay
